According to the supplement of paper PMC10338343:
± gives the standard deviation.

These sequences were tested on MILI (PIWIL2) piRISC loaded with L1MC piRNA (26 nt) (assay: pre-steady-state target cleavage rate (min^-1); guide: L1MC piRNA 5'p-UAACUAAAUACUAUGCAAGCUGUAGG; MIWI and MILI are mouse PIWI proteins and EfPiwi is from a freshwater sponge; tags in brackets are library labels; higher = faster piRNA-guided slicing of the target). Settings: auxiliary factor: 500 nM mouse GTSF1.
Method: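 Cleave-'n-Seq: a library of target RNAs (target site embedded in constant flanks, ACAGCATTCCGCGTTAGTGATATCCG... 5' flank; DNA-blocked outside the site) at 0.1 nM was incubated with 1 nM active mouse MILI or MIWI piRISC (synthetic 5'-monophosphorylated piRNA guide) with or without 500 nM mouse GTSF1 at 33 °C for 1 min to 16 h. Uncleaved targets were sequenced and normalised to non-target controls, and the pooled three trials were fitted to a burst-and-steady-state model to give the pre-steady-state cleavage rate (min^-1; k3 is constrained to at most 1e-4). Sequence is the target site only; target names encode pairing extent (gX:gY) and contiguous / 1-mismatch / 2-mismatch / bulge geometry. Fits with R² ≤ 0 are excluded.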

Row | Sequence | pre-steady-state target cleavage rate
1 | UCCUGCUACAGCUUGCAUAGUACUUAGUUA | 0.233 ± 0.026
2 | UCCUGCUACAGCUUGCAUAGUAUUUAUUUA | 0.148 ± 0.03
3 | UCCUGGAACAGGAAGCAUAGUAUUUAGAAA | 0.049 ± 0.011
4 | UCCUGGAUGUCGAUGCAUAGUAUUUAGUUA [g2:g17:cont:t1A] | 0.124 ± 0.017
5 | UCCUGGAUGAGCUUGCAUAGUAUUUACAAA | 0.0638 ± 0.018
6 | UCCUGGAUCUGCUUGCAUAGUAUUUUCAAA | 0.0366 ± 0.0094
7 | UCCUGGAUGUCGUUGCAUAGUAGUUUAGUUA | 0.0297 ± 0.0098
8 | UCCUCCUACAGUUGCAUAGUAUUUAGUUA | 0.255 ± 0.014
9 | UCCUGGAACUGCUUGCAUUGUAUUUAGUUA | 0.177 ± 0.015
10 | UCCUGGAACAGCUUGCAUAGUAUUUACAAA | 0.222 ± 0.048
11 | UCCUGGAACAGCUUGCAUAGAUUUUAGUUA | 0.0289 ± 0.0057
12 | UCCUGGAUGUCGAUGCAUAGUAUUUACUUA | 0.0276 ± 0.01
13 | UCCUGGAACAGCUUGCAUAGUGAUUUAGUUA | 0.0178 ± 0.007
14 | UCCUGGUACAGCUAGCAUACUAUUUAGUUA | 0.126 ± 0.026
15 | UCCUGGUACAGCUUGCUAUGUAUUUAGUAA | 0.00603 ± 0.0046
16 | UCCUGGUACUGCUUGCAUAGUAUUUAGUUA | 0.174 ± 0.023
17 | UCCUGGUACAGCUUGCAGAGUAUUUAGUUA | 0.121 ± 0.026
18 | UCCUGCAUACAGCUUGCAUAGUAUUUAGUUA | 0.554 ± 0.047
19 | UCCUCCUACAGCUUGCAAAGUAUUUAGUUA | 0.167 ± 0.014
20 | UCCUCCUACAGCUUCGAUAGUAUUUACAAA | 0.0556 ± 0.016
21 | UCCUGGAUGUGUUGCAUAGUAUUUAGUUA | 0.173 ± 0.022
22 | UCCUGGAUGAGCUAGCAUAGUAUUUACUUA | 0.169 ± 0.042
23 | UCCUCCUACAGCUUGGAUAGUAUUUAGAAA | 0.0815 ± 0.017
24 | UCCUGCUACAGCUAGCAUAGUAAUUAGUUA | 0.284 ± 0.026

Same assay, conditions: auxiliary factor: none (no GTSF1)

Row | Sequence | pre-steady-state target cleavage rate
25 | UCCUGCUACAGCUUGCAUAGUACUUAGUUA | 0.00719 ± 0.0026
26 | UCCUGCUACAGCUUGCAUAGUAUUUAUUUA | 0.00466 ± 0.0021
27 | UCCUGGAUGUCGAUGCAUAGUAUUUAGUUA [g2:g17:cont:t1A] | 0.0067 ± 0.0017
28 | UCCUGGAUGUCGUUGCAUAGUAGUUUAGUUA | 0.0066 ± 0.0025
29 | UCCUCCUACAGUUGCAUAGUAUUUAGUUA | 0.00612 ± 0.0019
30 | UCCUGGAACUGCUUGCAUUGUAUUUAGUUA | 0.00842 ± 0.0019
31 | UCCUGGAACAGCUUGCAUAGAUUUUAGUUA | 0.003 ± 0.0026
32 | UCCUGGAACAGCUUGCAUAGUGAUUUAGUUA | 0.00499 ± 0.0023
33 | UCCUGGUACAGCUAGCAUACUAUUUAGUUA | 0.00435 ± 0.0028
34 | UCCUGGUACUGCUUGCAUAGUAUUUAGUUA | 0.0139 ± 0.0037
35 | UCCUGGUACAGCUUGCAGAGUAUUUAGUUA | 0.00836 ± 0.0028
36 | UCCUGCAUACAGCUUGCAUAGUAUUUAGUUA | 0.0104 ± 0.0034
37 | UCCUCCUACAGCUUGCAAAGUAUUUAGUUA | 0.00717 ± 0.0022
38 | UCCUGGAUGUGUUGCAUAGUAUUUAGUUA | 0.00684 ± 0.0022
39 | UCCUGCUACAGCUAGCAUAGUAAUUAGUUA | 0.0047 ± 0.003
